This note sets out measurements from PubChem BioAssay (EPA / NIEHS).

Read-out in assay [1]: Monokine induced gamma interferon (MIG), CXCL9 (gene 4283)
In words: BSK_3C_MIG: BioMAP Diversity Plus: 3C Assay for Monokine induced gamma interferon (MIG) Biomarker Activity (AID 2283021).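 For AC50: MIG protein level measured by immunoassay in the treated endothelial cultures.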 The settings on record: primary human endothelial cells (HUVEC); actives raise or lower the signal. In short, it runs like this:
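ELISA-measured MIG in dosed HUVEC 3C cultures at 24 h, analysed by bidirectional fitting with DMSO defining baseline activity.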

Assay [2] can be described thus: BSK_3C_SRB: Viability Assessment in the BioMAP Diversity Plus: 3C Assay (AID 2283023).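 Note: fitted both ways against DMSO so a hit may be signal rise or drop.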 The settings on record: primary human endothelial cells (HUVEC). In a few lines:
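Overt cytotoxicity is gauged in parallel confluent HUVEC cultures by SRB total-protein staining at the time of biomarker measurement, 24 h after dosing. Gain or loss of signal is fitted versus DMSO.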

Read-out in assay [3]: Matrix Metallopeptidase 1 (MMP1), MMP1 (gene 4312)
The experiment in a line: BSK_BE3C_MMP1: BioMAP Diversity Plus: BE3C Assay for Matrix Metallopeptidase 1 (MMP1) Biomarker Activity (AID 2283024). As to conditions: primary human bronchial epithelial cells; actives raise or lower the signal. In short, it runs like this:
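In this multiplexed primary-cell system, human bronchial epithelium received chemicals for 24 h before an ELISA for MMP1. Values reflect bidirectional fits normalised to the DMSO baseline.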

Assay [4] can be described thus: BSK_3C_Vis: BioMAP Diversity Plus: 3C Assay for Morphology Visualization (AID 2283025).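 For AC50: light microscopy image of cell morphology used as background control; cells imaged 24 h after dosing.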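 Note: fitted both ways so gain or loss versus DMSO counts.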 As to conditions: primary human endothelial cells (HUVEC). In short, it runs like this: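 Light-microscopy morphology readout, 24 h exposure, human primary umbilical vein endothelium; analysed relative to DMSO with bidirectional fitting.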
Read-out in assay [5]: Pselectin, SELP (gene 6403)
In words: BSK_4H_Pselectin: BioMAP Diversity Plus: 4H Assay for Pselectin Biomarker Activity (AID 2283026). The settings on record: primary human endothelial cells (HUVEC); actives raise or lower the signal. In short, it runs like this:
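Bidirectional fits against DMSO gave the endpoint. Cells: primary human umbilical vein endothelium, chemical-treated for 24 h before ELISA detection of P-selectin.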

A short description of assay [6]: BSK_4H_SRB: Viability Assessment in the BioMAP Diversity Plus: 4H Assay (AID 2283027).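 For AC50: curves fitted both ways versus DMSO so AC50 may be loss or gain.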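 Note: cells exposed to compound for 24 h before staining.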 The settings on record: primary human endothelial cells (HUVEC). In a few lines: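 Cytotoxicity read-out in primary human endothelial cells: after 24 h compound exposure, cells were TCA-fixed (10%), stained with 0.1% SRB and absorbance taken at 560 nm. Values fitted in both directions relative to DMSO.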

The nature of assay [7]: BSK_BE3C_SRB: Viability Assessment in the BioMAP Diversity Plus: BE3C Assay (AID 2283028).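 For AC50: fitted both ways so AC50 may mark signal gain or loss versus DMSO.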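 Note: measured 24 h after chemical dosing.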 The settings on record: primary human bronchial epithelial cells. In a few lines:
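SRB total-protein staining (0.1%, after TCA fixation) of chemically dosed human bronchial epithelial primary cells at 24 h; DMSO serves as the negative control for bidirectional curve fitting.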

Read-out in assay [8]: Thrombomodulin, THBD (gene 7056)
The experiment in a line: BSK_3C_Thrombomodulin: BioMAP Diversity Plus: 3C Assay for Thrombomodulin Biomarker Activity (AID 2283029). As to conditions: primary human endothelial cells (HUVEC); actives raise or lower the signal. In a few lines:
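In a multiplexed primary-cell system, human umbilical vein endothelium received chemical and was assayed 24 h later for thrombomodulin by ELISA. Parallel cultures were SRB-stained (0.1% SRB after 10% TCA fixation, read at 560 nm) to flag cytotoxicity.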

Read-out in assay [9]: Urokinase-type plasminogen activator receptor (uPAR), PLAUR (gene 5329)
In words: BSK_4H_uPAR: BioMAP Diversity Plus: 4H Assay for Urokinase-type plasminogen activator receptor (uPAR) Biomarker Activity (AID 2283030). As to conditions: primary human endothelial cells (HUVEC); actives raise or lower the signal. In short, it runs like this:
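Endpoint derived via bidirectional curve fitting against DMSO baseline; readout was ELISA detection of uPAR on umbilical vein endothelial cells at 24 h post-treatment, with SRB-stained parallel cultures assessing cytotoxicity.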

The structures appear in SMILES notation. Activity calls are given as the source filed them. Rule for the calls: active = hit-call score of the fitted dose curve at least 0.9, where 1 is the maximum; inactive = score below 0.9.

In general, AC50 refers to the midpoint of the concentration-response curve, whichever way the signal moves. With `CNC(=O)ON=C(SC)C(=O)N(C)C`, the result in [1], in assay [2], in assay [3], in assay [5], in [6] and in assay [7] was inactive. The outcome in assay [8] and in assay [9] was inactive. Further, in assay [4], the AC50 is 39 µM (active).

For the compound `CC(C1CC1)C(O)(Cn1cncn1)c1ccc(Cl)cc1` (stereo not given), the outcome in assay [1], in [2], in [3], in assay [4], in assay [5] and in assay [6] was inactive. The result in assay [7], in assay [8] and in assay [9] was inactive.

Turning to `CCOP(=S)(OCC)SCCSCC`, the outcome in assay [1], in assay [2], in assay [3], in assay [5], in [6] and in assay [7] was inactive. Besides, the outcome in assay [8] and in [9] was inactive. Moreover, the concentration at half-maximal activity (AC50) in assay [4] is 9.8 µM (active).

For the compound `CCC(=O)Nc1ccc(Cl)c(Cl)c1`, the result in assay [1], in assay [2], in assay [3], in assay [5], in [6] and in assay [7] was inactive. In addition, the result in assay [8] and in assay [9] was inactive. The half-maximal activity concentration (AC50) in assay [4] was 9.8 µM (active).

As to `O=c1ccc(=O)[nH][nH]1`, the result in assay [1], in assay [2], in assay [3], in assay [4], in assay [5] and in assay [6] was inactive. Also, the outcome in assay [7], in [8] and in assay [9] was inactive.

As to `FC(F)C(F)(F)OCC(Cn1cncn1)c1ccc(Cl)cc1Cl` (stereo not given), the result in assay [1], in assay [3], in assay [6], in [7] and in assay [8] was inactive. The AC50 in assay [2] was 20 µM (active); in assay [4], 39 µM (active); in [5] it was 33.7 µM (active); in assay [9], 31.7 µM (active).

For the compound `CCNc1nc(Cl)nc(NC(C)(C)C#N)n1`, the outcome in [1], in assay [2], in assay [3], in assay [4], in assay [5] and in assay [6] was inactive. The outcome in assay [7], in assay [8] and in assay [9] was inactive.

`CC(C)[C@H](C(=O)O[C@H](C#N)c1cccc(Oc2ccccc2)c1)c1ccc(Cl)cc1`: the outcome in assay [1], in [3], in assay [4], in assay [5], in assay [6] and in assay [8] was inactive. In addition, the result in [9] was inactive. Besides, the AC50 in assay [2] was 5.72 µM (active).

Consider `CCOP(=S)(OCC)Oc1cc(C)nc(C(C)C)n1`, for which the result in assay [1], in assay [2], in [3], in assay [4], in assay [5] and in assay [6] was inactive. For the same compound, the outcome in [7], in assay [8] and in assay [9] was inactive.

`CCc1cccc(CC)c1N(COC)C(=O)CCl`: the outcome in [1], in assay [3], in assay [7], in [8] and in assay [9] was inactive. The half-maximal activity concentration (AC50) in [2] is 20 µM (active); in assay [4], 39 µM (active); in assay [5], 14.9 µM (active); in assay [6], 14.8 µM (active).

Regarding `CCCOCC(=Nc1ccc(Cl)cc1C(F)(F)F)n1ccnc1`, the AC50 in [1] was 35.1 µM (active); in assay [2] it was 31 µM (active); in assay [3] it was 34 µM (active); in assay [4], 20 µM (active); in [5], 29.8 µM (active); in [6], 29 µM (active). The AC50 in assay [7] is 20 µM (active); in assay [8] it was 35 µM (active); in [9] it was 36.7 µM (active).

`CSc1nnc(C(C)(C)C)c(=O)n1N`: the result in assay [1], in [2], in assay [3], in [4], in assay [5] and in [6] was inactive. For the same compound, the result in assay [7], in [8] and in assay [9] was inactive.

Regarding `CCOC(=O)CC(SP(=O)(OC)OC)C(=O)OCC` (stereo not given), the result in assay [1], in [2], in assay [3], in assay [4], in assay [5] and in assay [6] was inactive. The result in [7], in [8] and in assay [9] was inactive.

Consider `CCCCOC(=O)[C@@H](C)Oc1ccc(Oc2ccc(C#N)cc2F)cc1`, for which the outcome in [1], in assay [2], in [3], in assay [4], in assay [5] and in assay [6] was inactive. The result in [7], in [8] and in assay [9] was inactive.

Consider `CNc1cnn(-c2cccc(C(F)(F)F)c2)c(=O)c1Cl`, for which the result in assay [1], in assay [2], in assay [3], in [4], in assay [5] and in assay [6] was inactive. The outcome in [7], in assay [8] and in assay [9] was inactive.

For `CC(C)N(C(=O)SCC(Cl)=C(Cl)Cl)C(C)C`, the AC50 is 38.3 µM (active) in [1]; 29.8 µM (active) in assay [2]; 37.2 µM (active) in assay [4]; 31.5 µM (active) in assay [5]; 33.4 µM (active) in assay [6]; 31.4 µM (active) in assay [9]. For the same compound, the outcome in assay [3], in assay [7] and in assay [8] was inactive.

As for `CCOP(=S)(OCC)OC(Cl)C(Cl)(Cl)Cl` (stereo not given), the result in assay [1], in assay [3], in assay [7], in assay [8] and in assay [9] was inactive. Besides, the AC50 was 14.9 µM (active) in assay [2], 39.8 µM (active) in assay [4], 29.4 µM (active) in assay [5] and 12.4 µM (active) in assay [6].

On to `N#CSCSC#N`, for which the AC50 in assay [1] was 10.8 µM (active); in assay [2], 4.78 µM (active); in assay [4], 5.45 µM (active); in assay [5], 5.1 µM (active); in assay [6], 10.2 µM (active); in assay [8], 13.5 µM (active). The AC50 in [9] was 5.82 µM (active). Also, the result in [3] and in [7] was inactive.

In the case of `Cc1ccn2nc(S(=O)(=O)Nc3c(F)cccc3F)nc2n1`, the outcome in [1], in assay [2], in assay [3], in [4], in [5] and in assay [7] was inactive. For the same compound, the result in [8] and in [9] was inactive. Also, the AC50 in assay [6] is 0.229 µM (active).
